# A selection: hits, their analogues and other compounds. The true share with any hit is near 6.6%.
# GDH-TPI inh – GDH-TPI coupling enzyme inhibitors, primary screen, artefact control for M. tuberculosis FBA inhibitor project, biochemical, absorbance, full deck; inhibition, % at 4.8 µM; 360,000 tested, 1.2% active; GDH-TPI coupled enzyme counterscreen, NADH absorbance; in the data active = inhibition above about 30%;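 also: 0% = DMSO wells and 100% = wells lacking the enzyme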
# FBA Mtb inh – Mtb FBA enzyme inhibitors, primary screen, biochemical, fluorescence, strain H37Rv. purified M. tuberculosis FBA, fluorescence read-out. inhibition, % at 1 µM. 360,000 tested, 2.3% active. AID 588726, 2011; in the data active = inhibition above about 27%;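 also: 0% = vehicle and 100% = reference inhibitor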
# BoNT A protease – BoNT/A light chain protease inhibitors, primary screen, biochemical, flow cytometry, MLPCN library; Botulinum neurotoxin type A light chain protease (Clostridium botulinum A str. ATCC 3502); multiplex microsphere protease substrate cleavage; inhibition, % at 10 µM; 360,000 tested, 0.17% active; AID 588499, 2011; also: plate controls were buffer without enzyme for full effect and enzyme alone for no effect
# Autofluor counter – flagged as autofluorescent in microsphere protease counterscreen; compound autofluorescence counterscreen, microsphere flow cytometry; hits give high values; fluorescence intensity (no concentration beside the values); 360,000 tested, 3.1% active; in the data active = fluorescence intensity above about 16000; inconclusive = no clear call, values can overlap the other calls
# Anthrax LF prot – Bacillus anthracis LF protease inhibitors, primary screen, biochemical, multiplex microsphere, MLPCN library; AID 588501, 2011; Lethal factor (Bacillus anthracis), P15917; inhibition, % at 10 µM; 360,000 tested, 0.12% active; multiplex microsphere protease cleavage assay; also: plate controls were buffer without enzyme for full effect and enzyme alone for no effect
# BoNT-F LC inh – BoNT/F light chain protease inhibitors, primary screen, biochemical, flow cytometry, MLPCN library | AID 588497, 2011 | Botulinum neurotoxin type F light chain protease (Clostridium botulinum) | Multiplex microsphere protease cleavage assay | 360,000 tested, 0.22% active | inhibition, % at 10 µM; in the data active = inhibition above about 35%, passing the limit was not always enough; inconclusive = no clear call, values can overlap the other calls; also: plate controls were buffer without enzyme for full effect and enzyme alone for no effect
# An asterisk follows results filed as active; ? = inconclusive. Rule as the data show it, unless noted: active = inhibition above about 30%; inconclusive = no clear call, values can overlap the other calls; inactive = below that.
SMILES,GDH-TPI inh,FBA Mtb inh,BoNT A protease,Autofluor counter,Anthrax LF prot,BoNT-F LC inh
CCN(CC)c1ccc(C=Nc2ccc(OC)c(S(=O)(=O)N3CCOCC3)c2)c(O)c1,32*,-1,5,5284,8,-7
Cc1ccc(/C=C2/CCc3c([nH]c4ccccc34)C2=O)cc1,-3,2,0,23420*,1,3
Cc1ccc(C(=O)Nc2ccc([N+](=O)[O-])cn2)o1,40*,-5,-1,2545,-5,-6
CN(C)C(=O)CSc1nnc(CCN)o1,-3,4,-1,22720*,0,1
O=S(=O)(Nc1cccc2ccccc12)c1ccccc1,14,1,0,4537,-7,18
C/C=C\C(=O)Nc1cccc(C2=NOC3(C2)C[C@H](C(N)=O)N(C(=O)Cc2ccc([N+](=O)[O-])cc2)C3)c1 (stereo partly specified),3,0,0,3755,-6,-6
O=C1OC(O)c2cccc3cccc1c23 (stereo unspecified),2,7,0,3621,3,-2
CC(C)NC(=O)c1ccc(-c2cccc(C(F)(F)F)c2)o1,-2,7,0,3254,-8,-4
Cc1nc(SCC(=O)NCCc2ccccc2)c2oc3ccccc3c2n1,10,-3,1,16266*,5,-2
CC1CCCC(NC(=O)COC(=O)[C@@H](NC(=O)c2ccc(F)cc2)C(C)C)C1C (stereo partly specified),2,-2,0,3776,2,-5
O=C(CCNC(=O)c1ccc(Br)o1)NC1CCCC1,6,1,?,16174*,-2,0
COc1cc2cc(C)c(SCC(=O)N3CCN(C(=O)c4ccco4)CC3)nc2cc1OC,44*,10,-17,2942,-82,-55
COc1ccc2oc(C(=O)OCC(=O)Nc3ccc(N4CCOCC4)cc3)c(C)c2c1,6,7,-7,7369,-5,3
S=c1[nH]nc(-c2ccccc2)n1C1C=CCCC1 (stereo unspecified),16,3,-1,16741*,2,-3
O=C(C1=C(O)C(=O)N(CCN2CCOCC2)C1c1cccnc1)c1cc2ccccc2o1 (stereo unspecified),9,-2,-1,19706*,-3,-4
COc1cccc(C2CC(c3ccccc3)Nc3ncnn32)c1 (stereo unspecified),-8,0,0,22399*,0,0
COc1cc(C=O)ccc1Oc1nnnn1-c1ccc(C(N)=O)cc1,2,1,0,16078,-1,-1
COc1ccc(CNc2nc3nc(C)cc(C)n3n2)cc1,4,8,-3,23427*,0,-4
Cc1oc2cc3oc(=O)c(CC(=O)NCCC(=O)O)c(C)c3cc2c1C,18,8,-4,3382,2,-18
Cc1cn(C2CCCCC2)c(=O)[nH]c1=O,4,-1,0,2835,-1,5
O=C(Nc1ccccc1)c1ccccc1C(=O)N1CCCCC1,-8,0,0,5161,-2,0
Oc1ccc(C=NNc2ccccn2)c(O)c1,41*,-1,0,4090,-4,-6
CCC(C(=O)Nc1cccc(C(=O)O)c1C)c1ccccc1 (stereo unspecified),8,143*,2,3089,-2,6
CC1CN(S(=O)(=O)c2cccc(C(=O)NCC(c3cccs3)N3CCOCC3)c2)CC(C)O1 (stereo unspecified),3,-1,-1,3935,-2,-6
CC1CCCC(=NNC(=O)C2COc3ccccc3O2)C1 (stereo unspecified),2,-3,0,5260,-1,4
COc1ccc(-c2nc3ccccn3c2NCc2ccc3c(c2)OCO3)cc1,4,12,0,4471,0,1
COCCNC(=O)/C=C/c1c(Cl)cccc1Cl,0,1,0,2261,0,2
